Results filed as inconclusive are left out. The source made the active and inactive calls. Calls follow the shape of the dose curve; as a rule, active = well fitted cell-killing curve with a large enough effect; inconclusive = small, poorly fitted or top-dose-only effect, or effect the other way; inactive = flat fitted curve, though single readings scatter.
Legend:
Test in all cases: Primary qHTS to identify gynecologic anti-cancer compounds using libraries of approved drugs and bioactive compounds (AID 1345084); also: nearly all actives have a fitted effect of over 55% in size
[1] = system: C33A; details: Gynecologic cancer cell panel viability, ATPlite luminescence, 48 h; series mostly up to 57.5 µM
In short: (§1)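 48 h compound exposure at 37 C, 5% CO2; five-point qHTS. ATPlite luminescence readout of cell ATP.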

[2] = system: CASKI; details: Gynecologic cancer cell panel viability, ATPlite luminescence, 48 h; series mostly up to 57.5 µM
In short: as §1

[3] = system: Es-2; details: Gynecologic cancer cell panel viability, ATPlite luminescence, 48 h; series mostly up to 57.5 µM
In short: as §1

[4] = system: HeLa; details: Gynecologic cancer cell panel viability, ATPlite luminescence, 48 h; series mostly up to 57.5 µM
In short: as §1

[5] = system: Hek293T; details: Gynecologic cancer cell panel viability, ATPlite luminescence, 48 h, control line for the selectivity index; series mostly up to 57.5 µM
In short: as §1

[6] = system: JEG-3; details: Gynecologic cancer cell panel viability, ATPlite luminescence, 48 h; series mostly up to 57.5 µM
In short: as §1

[7] = system: OV90; details: Gynecologic cancer cell panel viability, ATPlite luminescence, 48 h; series mostly up to 57.5 µM
In short: as §1

[8] = system: PA-1; details: Gynecologic cancer cell panel viability, ATPlite luminescence, 48 h; series mostly up to 57.5 µM
In short: as §1

[9] = system: SKOV3; details: Gynecologic cancer cell panel viability, ATPlite luminescence, 48 h; series mostly up to 57.5 µM
In short: as §1

[10] = system: Tov-21-G; details: Gynecologic cancer cell panel viability, ATPlite luminescence, 48 h; series mostly up to 57.5 µM
In short: as §1

[11] = system: Tov112D; details: Gynecologic cancer cell panel viability, ATPlite luminescence, 48 h; series mostly up to 57.5 µM
In short: as §1
% is scaled to controls: 0 for no effect and ±100 for the full control effect; potency is read from the fitted curve at half-maximal effect.

CC(=O)O[C@H]1C[C@@]2(C)[C@@H](CC[C@H]3[C@@]4(C)C=CC(=O)[C@@H](C)[C@@H]4[C@H](O)C(=O)[C@@]32C)/C1=C(/CCC=C(C)C)C(=O)O
inactive: Potency [1] | Potency [2] | Potency [3] | Potency [4] | Potency [5] | Potency [6] | Potency [7] | Potency [8] | Potency [9] | Potency [10] | Potency [11]

CC(C)c1ccc2c(c1)C(=O)CC1[C@@](C)(C(=O)O)CCC[C@]21C (some centres undefined)
inactive: Potency [1] | Potency [2] | Potency [3] | Potency [4] | Potency [5] | Potency [6] | Potency [7] | Potency [8] | Potency [9] | Potency [10] | Potency [11]

C=C1CC[C@@H]2[C@](C)(CO[C@@H]3O[C@H](CO)[C@@H](O)[C@H](O)[C@H]3O)[C@H](O)CC[C@@]2(C)[C@@H]1C/C=C1/C(=O)OC[C@H]1O
inactive: Potency [1] | Potency [2] | Potency [3] | Potency [4] | Potency [5] | Potency [6] | Potency [7] | Potency [8] | Potency [9] | Potency [10] | Potency [11]

C[C@H](NC(=O)CCc1nc2ccccc2c(=O)[nH]1)c1ccccc1
inactive: Potency [1] | Potency [2] | Potency [3] | Potency [4] | Potency [5] | Potency [6] | Potency [7] | Potency [8] | Potency [9] | Potency [10] | Potency [11]

Cc1ccc(-c2c(C(=O)CF)n(CCCO)c3ncnc(N)c23)cc1
inactive: Potency [1] | Potency [2] | Potency [3] | Potency [4] | Potency [5] | Potency [6] | Potency [7] | Potency [8] | Potency [9] | Potency [10] | Potency [11]

C[C@H](NC(c1cccc(C[P+](=O)O)c1)[C@H](C)O)c1ccc(Cl)c(Cl)c1 (some centres undefined)
inactive: Potency [1] | Potency [2] | Potency [3] | Potency [4] | Potency [5] | Potency [6] | Potency [7] | Potency [8] | Potency [9] | Potency [10] | Potency [11]

CC1(C)CCCC2(C)C(CO)C(CO)=CCC12 (centres undefined)
inactive: Potency [1] | Potency [2] | Potency [3] | Potency [4] | Potency [5] | Potency [6] | Potency [7] | Potency [8] | Potency [9] | Potency [10] | Potency [11]

COc1cc([C@H]2c3cc(O)c(OC)cc3C[C@@H](CO[C@@H]3O[C@H](CO)[C@@H](O)[C@H](O)[C@H]3O)[C@@H]2CO)ccc1O
inactive: Potency [1] | Potency [2] | Potency [3] | Potency [4] | Potency [5] | Potency [6] | Potency [7] | Potency [8] | Potency [9] | Potency [10] | Potency [11]

O=C1NC(Cc2c[nH]c3ccccc23)C(=O)NC1Cc1cnc[nH]1 (centres undefined)
inactive: Potency [1] | Potency [2] | Potency [3] | Potency [4] | Potency [5] | Potency [6] | Potency [7] | Potency [8] | Potency [9] | Potency [10] | Potency [11]

COc1c2c(c(C)c3c1C(=O)OC3)OC1(C)CC(O)C34OC(OC)(CC(OC(C)=O)C3(C)C1C2)OC4(C)C (centres undefined)
inactive: Potency [1] | Potency [2] | Potency [3] | Potency [4] | Potency [5] | Potency [6] | Potency [7] | Potency [8] | Potency [9] | Potency [10] | Potency [11]

Cc1cc(OCc2nc(-c3ccccc3Cl)cs2)ccc1OCC(=O)O
inactive: Potency [1] | Potency [2] | Potency [3] | Potency [4] | Potency [5] | Potency [6] | Potency [7] | Potency [8] | Potency [9] | Potency [10] | Potency [11]

COC(=O)C1=CO[C@@H](O)C2C(CO)=CCC12 (some centres undefined)
inactive: Potency [1] | Potency [2] | Potency [3] | Potency [4] | Potency [5] | Potency [6] | Potency [7] | Potency [8] | Potency [9] | Potency [10] | Potency [11]

COc1cc(C(=O)OC[C@H]2O[C@@H](Oc3ccccc3/C=C/C(=O)O)[C@H](O)[C@@H](O)[C@@H]2O)cc(OC)c1OC
inactive: Potency [1] | Potency [2] | Potency [3] | Potency [4] | Potency [5] | Potency [6] | Potency [7] | Potency [8] | Potency [9] | Potency [10] | Potency [11]

CC1(C)CC[C@]2(CO[C@@H]3O[C@H](CO)[C@@H](O)[C@H](O)[C@H]3O)[C@@H](O)C[C@]3(C)C(=CCC4[C@@]5(C)CC[C@H](O[C@@H]6O[C@H](CO[C@@H]7O[C@H](CO[C@@H]8OC[C@@H](O)[C@H](O)[C@H]8O)[C@@H](O)[C@H](O)[C@H]7O)[C@@H](O)[C@H](O)[C@H]6O)C(C)(C)C5CC[C@]43C)[C@@H]2C1 (some centres undefined)
inactive: activity change, negative = cytotoxicity [1] 4.63% [at 11.6 µM] | activity change, negative = cytotoxicity [2] -3.94% [at 11.6 µM] | activity change, negative = cytotoxicity [3] 4.96% [at 11.6 µM] | activity change, negative = cytotoxicity [4] -7.27% [at 11.6 µM] | activity change, negative = cytotoxicity [5] 1.89% [at 11.6 µM] | activity change, negative = cytotoxicity [6] 1.67% [at 11.6 µM] | activity change, negative = cytotoxicity [7] -3.63% [at 11.6 µM] | activity change, negative = cytotoxicity [8] -8.81% [at 11.6 µM] | activity change, negative = cytotoxicity [9] -1.91% [at 11.6 µM] | activity change, negative = cytotoxicity [10] 4.01% [at 11.6 µM] | activity change, negative = cytotoxicity [11] -1.63% [at 11.6 µM]

COc1ccc(C(=O)n2c(C)c(Cc3cccc(O[C@@H](C)C(=O)O)c3)c3cc(OC(F)(F)F)ccc32)cc1
inactive: Potency [1] | Potency [2] | Potency [3] | Potency [4] | Potency [5] | Potency [6] | Potency [7] | Potency [8] | Potency [9] | Potency [10] | Potency [11]

C[C@@H]1CC[C@@]2(OC1)O[C@H]1C[C@H]3[C@@H]4CC=C5C[C@@H](O)CC[C@]5(C)[C@H]4CC[C@]3(C)[C@H]1[C@@H]2C
inactive: Potency [1] | Potency [2] | Potency [3] | Potency [4] | Potency [5] | Potency [6] | Potency [7] | Potency [8] | Potency [9] | Potency [10] | Potency [11]

CC(O)(CC(=O)O)CC(=O)OCc1ccc(O[C@@H]2O[C@H](CO)[C@@H](O)[C@H](O)[C@H]2O)cc1 (some centres undefined)
inactive: Potency [1] | Potency [2] | Potency [3] | Potency [4] | Potency [5] | Potency [6] | Potency [7] | Potency [8] | Potency [9] | Potency [10] | Potency [11]

CC(=O)O[C@@H]1[C@@H](CO)O[C@@](CO)(O[C@H]2O[C@H](COC(=O)/C=C/c3ccccc3)[C@@H](O)[C@H](O)[C@H]2O)[C@H]1O
inactive: Potency [1] | Potency [2] | Potency [3] | Potency [4] | Potency [5] | Potency [6] | Potency [7] | Potency [8] | Potency [9] | Potency [10] | Potency [11]

COc1cc(/C=C/C=O)cc(OC)c1O[C@@H]1O[C@H](CO)[C@@H](O)[C@H](O)[C@H]1O
inactive: Potency [1] | Potency [2] | Potency [3] | Potency [4] | Potency [5] | Potency [6] | Potency [7] | Potency [8] | Potency [9] | Potency [10] | Potency [11]

OC[C@H]1O[C@@H](O[C@H]2[C@H](OCc3ccccc3)O[C@H](CO[C@@H]3OC[C@@H](O)[C@H](O)[C@H]3O)[C@@H](O)[C@@H]2O)[C@H](O)[C@@H](O)[C@@H]1O
inactive: Potency [1] | Potency [2] | Potency [3] | Potency [4] | Potency [5] | Potency [6] | Potency [7] | Potency [8] | Potency [10] | Potency [11]

C[C@@H]1O[C@@H](O[C@@H]2[C@@H](O)[C@H](O[C@H]3CC[C@@]4(C)C(CC[C@]5(C)C4CC=C4[C@@H]6CC(C)(C)CC[C@]6(C(=O)O[C@@H]6O[C@H](CO)[C@@H](O)[C@H](O)[C@H]6O)CC[C@]45C)C3(C)C)O[C@H](C(=O)O)[C@H]2O)[C@H](O)[C@H](O)[C@H]1O (some centres undefined)
inactive: activity change, negative = cytotoxicity [1] -0.88% [at 11.6 µM] | activity change, negative = cytotoxicity [2] 17% [at 11.6 µM] | activity change, negative = cytotoxicity [3] 6.6% [at 11.6 µM] | activity change, negative = cytotoxicity [4] 2.44% [at 11.6 µM] | activity change, negative = cytotoxicity [5] 5.01% [at 11.6 µM] | activity change, negative = cytotoxicity [6] 4.87% [at 11.6 µM] | activity change, negative = cytotoxicity [7] 3.49% [at 11.6 µM] | activity change, negative = cytotoxicity [8] 2.04% [at 11.6 µM] | activity change, negative = cytotoxicity [10] 1.47% [at 11.6 µM] | activity change, negative = cytotoxicity [11] 5.96% [at 11.6 µM]

COc1c(Nc2ncc(Cl)c(N[C@H]3[C@@H](C(N)=O)[C@@H]4C=C[C@H]3C4)n2)ccc2c1CC[C@@H](N1CCOCC1)CC2
inactive: Potency [1] | Potency [2] | Potency [3] | Potency [4] | Potency [5] | Potency [6] | Potency [7] | Potency [8] | Potency [10] | Potency [11]

C/C=C/c1ccc2c(c1)[C@@H](C)[C@H](c1ccc(O)cc1)O2
inactive: Potency [1] | Potency [2] | Potency [3] | Potency [4] | Potency [5] | Potency [6] | Potency [7] | Potency [8] | Potency [9] | Potency [10] | Potency [11]

O=C(Nc1c(-c2cccs2)nc2ccccn12)c1ccc(Cl)cc1
inactive: Potency [1] | Potency [2] | Potency [3] | Potency [4] | Potency [5] | Potency [6] | Potency [7] | Potency [8] | Potency [11]

C=C(C(=O)O)[C@H]1C[C@]2(C)[C@@H](O)CC[C@]23O[C@H]1C[C@@H]3C
inactive: Potency [1] | Potency [2] | Potency [3] | Potency [4] | Potency [5] | Potency [6] | Potency [7] | Potency [8] | Potency [10] | Potency [11]

C=C1CN(Cc2ccc(C(=O)Nc3ccccc3N)cc2)C(=O)c2ccccc21
active: Potency [1] 2.82 µM | Potency [2] 4.47 µM | Potency [3] 5.01 µM | Potency [4] 3.55 µM | Potency [5] 2.24 µM | Potency [6] 5.62 µM | Potency [7] 6.31 µM | Potency [8] 2.24 µM | Potency [9] 1.41 µM | Potency [11] 3.98 µM

C[C@@H]1O[C@@H](O[C@H]2[C@@H]3C=CO[C@@H](O[C@@H]4O[C@H](CO)[C@@H](O)[C@H](O)[C@H]4O)[C@@H]3[C@@]3(CO)O[C@@H]23)[C@H](OC(=O)/C=C/c2ccccc2)[C@H](O)[C@H]1O
inactive: Potency [1] | Potency [2] | Potency [3] | Potency [4] | Potency [5] | Potency [6] | Potency [7] | Potency [8] | Potency [10] | Potency [11]
